Several values for one entry are separate records, joined by “and”; a condition that tells them apart may be missing. Equal values may be shown once. Hit rate of the full screen: of about 5,500 compounds, about 2,000 (36%) were called active. Another 18% or so got no clear call; they are omitted. No stated cut-off is given here; in the data, active means normalized growth mostly below about 0.91 (no sharp cut-off); inconclusive means no clear call, values can overlap the other calls; inactive means mostly above about 0.92. The list shows a part of the results.
Assay: chemical genetic growth profiling, strain panel (AID 1159580);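 further: tested at 20 µM; growth read once vehicle control cultures reached saturation at 30 °C; 1 = growth at the plate median or of vehicle wells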
Details: growth OD

Measured: normalized growth

CC(C(=O)O)c1cccc(Oc2ccccc2)c1 (configuration not stated)
inactive: S. cerevisiae deletion strains, locus YAL013W, strain DEP1, stronger effect = lower value 0.963 | S. cerevisiae deletion strains, locus YBR021W, strain FUR4, stronger effect = lower value 0.983 | S. cerevisiae deletion strains, locus YBR229C, strain ROT2, stronger effect = lower value 0.94 | S. cerevisiae deletion strains, locus YCL029C, strain bik1, stronger effect = lower value 0.98 | S. cerevisiae deletion strains, locus YDL035C, strain GPR1, stronger effect = lower value 0.983 | S. cerevisiae deletion strains, locus YDL074C, strain BRE1, stronger effect = lower value 0.997 | S. cerevisiae deletion strains, locus YDL101C, strain DUN1, stronger effect = lower value 0.96 | S. cerevisiae deletion strains, locus YDL134C, strain PPH21, stronger effect = lower value 0.976 | S. cerevisiae deletion strains, locus YDL185W, strain tfp1, stronger effect = lower value 0.948 | S. cerevisiae deletion strains, locus YDL192W, strain arf1, stronger effect = lower value 0.973 | S. cerevisiae deletion strains, locus YDR101C, strain arx1, stronger effect = lower value 0.984 | S. cerevisiae deletion strains, locus YDR150W, strain NUM1, stronger effect = lower value 0.947 | S. cerevisiae deletion strains, locus YDR162C, strain NBP2, stronger effect = lower value 0.969 | S. cerevisiae deletion strains, locus YDR318W, strain mcm21, stronger effect = lower value 0.988 | S. cerevisiae deletion strains, locus YDR388W, stronger effect = lower value 0.978 | S. cerevisiae deletion strains, locus YDR502C, strain sam2, stronger effect = lower value 0.981 | S. cerevisiae deletion strains, locus YEL061C, strain CIN8, stronger effect = lower value 0.973 | S. cerevisiae deletion strains, locus YER110C, stronger effect = lower value 0.967 | S. cerevisiae deletion strains, locus YER155C, strain BEM2, stronger effect = lower value 0.958 | S. cerevisiae deletion strains, locus YER167W, strain BCK2, stronger effect = lower value 0.988 | S. cerevisiae deletion strains, locus YGL078C, strain dbp3, stronger effect = lower value 0.959 | S. cerevisiae deletion strains, locus YGL086W, strain mad1, stronger effect = lower value 0.98 | S. cerevisiae deletion strains, locus YGL248W, strain PDE1, stronger effect = lower value 0.974 | S. cerevisiae deletion strains, locus YGR078C, strain PAC10, stronger effect = lower value 0.999 | S. cerevisiae deletion strains, locus YGR135W, strain pre9, stronger effect = lower value 0.985 | S. cerevisiae deletion strains, locus YGR229C, strain SMI1, stronger effect = lower value 0.974 | S. cerevisiae deletion strains, locus YGR252W, strain gcn5, stronger effect = lower value 0.957 | S. cerevisiae deletion strains, locus YHR030C, strain SLT2, stronger effect = lower value 0.978 and 0.9 | S. cerevisiae deletion strains, locus YHR079C, strain IRE1 (second series), stronger effect = lower value 0.972 | S. cerevisiae deletion strains, locus YHR079C, strain IRE1, stronger effect = lower value 0.892 | S. cerevisiae deletion strains, locus YHR094C, strain hxt1, stronger effect = lower value 0.965 | S. cerevisiae deletion strains, locus YHR129C, strain ARP1, stronger effect = lower value 0.983 | S. cerevisiae deletion strains, locus YHR200W, strain rpn10, stronger effect = lower value 0.98 | S. cerevisiae deletion strains, locus YIL066C, strain RNR3, stronger effect = lower value 0.964 | S. cerevisiae deletion strains, locus YIL073C, strain SPO22, stronger effect = lower value 0.965 | S. cerevisiae deletion strains, locus YIL125W, strain kgd1, stronger effect = lower value 0.944 | S. cerevisiae deletion strains, locus YIR030C, strain dcg1, stronger effect = lower value 0.962 | S. cerevisiae deletion strains, locus YJL095W, strain BCK1, stronger effect = lower value 1.05 and 0.905 | S. cerevisiae deletion strains, locus YJL134W, strain LCB3, stronger effect = lower value 0.962 | S. cerevisiae deletion strains, locus YJL168C, strain set2, stronger effect = lower value 0.967 | S. cerevisiae deletion strains, locus YJL187C, strain SWE1 (second series), stronger effect = lower value 0.983 | S. cerevisiae deletion strains, locus YJR043C, strain POL32, stronger effect = lower value 1 | S. cerevisiae deletion strains, locus YJR066W, strain TOR1, stronger effect = lower value 0.856 | S. cerevisiae deletion strains, locus YJR075W, strain HOC1, stronger effect = lower value 0.998 | S. cerevisiae deletion strains, locus YKL009W, strain mrt4, stronger effect = lower value 0.879 | S. cerevisiae deletion strains, locus YKL190W, strain CNB1, stronger effect = lower value 0.979 | S. cerevisiae deletion strains, locus YKR001C, strain vps1, stronger effect = lower value 0.947 | S. cerevisiae deletion strains, locus YLR039C, strain RIC1, stronger effect = lower value 0.842 | S. cerevisiae deletion strains, locus YLR058C, strain SHM2, stronger effect = lower value 0.957 | S. cerevisiae deletion strains, locus YLR102C, strain apc9, stronger effect = lower value 0.97 | S. cerevisiae deletion strains, locus YLR262C, strain YPT6, stronger effect = lower value 0.859 | S. cerevisiae deletion strains, locus YLR268W, strain sec22, stronger effect = lower value 1.04 | S. cerevisiae deletion strains, locus YLR330W, strain CHS5, stronger effect = lower value 0.956 | S. cerevisiae deletion strains, locus YLR342W, strain FKS1 (second series), stronger effect = lower value 0.999 | S. cerevisiae deletion strains, locus YLR371W, strain rom2, stronger effect = lower value 0.962 | S. cerevisiae deletion strains, locus YLR418C, strain cdc73, stronger effect = lower value 0.99 | S. cerevisiae deletion strains, locus YML016C, strain PPZ1, stronger effect = lower value 0.97 | S. cerevisiae deletion strains, locus YML032C, strain rad52, stronger effect = lower value 0.987 | S. cerevisiae deletion strains, locus YML124C, strain tub3, stronger effect = lower value 0.968 | S. cerevisiae deletion strains, locus YMR078C, strain ctf18, stronger effect = lower value 0.953 | S. cerevisiae deletion strains, locus YMR223W, strain ubp8, stronger effect = lower value 0.968 | S. cerevisiae deletion strains, locus YMR263W, strain SAP30, stronger effect = lower value 0.982 | S. cerevisiae deletion strains, locus YMR307W, strain GAS1, stronger effect = lower value 0.953 | S. cerevisiae deletion strains, locus YNL067W, strain RPL9B, stronger effect = lower value 1 | S. cerevisiae deletion strains, locus YNL128W, strain TEP1, stronger effect = lower value 0.966 | S. cerevisiae deletion strains, locus YNL153C, strain GIM3, stronger effect = lower value 0.997 | S. cerevisiae deletion strains, locus YNL183C, strain NPR1, stronger effect = lower value 0.864 | S. cerevisiae deletion strains, locus YNL233W, strain BNI4, stronger effect = lower value 1 | S. cerevisiae deletion strains, locus YNL250W, strain rad50, stronger effect = lower value 0.941 | S. cerevisiae deletion strains, locus YNL271C, strain bni1, stronger effect = lower value 0.951 | S. cerevisiae deletion strains, locus YNL298W, strain CLA4, stronger effect = lower value 0.929 | S. cerevisiae deletion strains, locus YNL307C, strain MCK1, stronger effect = lower value 0.979 | S. cerevisiae deletion strains, locus YNL322C, strain KRE1, stronger effect = lower value 0.969 | S. cerevisiae deletion strains, locus YNR052C, strain pop2, stronger effect = lower value 0.98 | S. cerevisiae deletion strains, locus YOL006C, strain TOP1, stronger effect = lower value 1 | S. cerevisiae deletion strains, locus YOL012C, strain htz1 1.04 | S. cerevisiae deletion strains, locus YOL147C, strain pex11, stronger effect = lower value 0.975 | S. cerevisiae deletion strains, locus YOR061W, strain CKA2, stronger effect = lower value 0.964 | S. cerevisiae deletion strains, locus YOR069W, strain VPS5, stronger effect = lower value 0.966 | S. cerevisiae deletion strains, locus YOR136W, strain idh2, stronger effect = lower value 0.977 | S. cerevisiae deletion strains, locus YOR144C, strain elg1, stronger effect = lower value 0.972 | S. cerevisiae deletion strains, locus YOR184W, strain ser1, stronger effect = lower value 0.98 | S. cerevisiae deletion strains, locus YOR231W, strain MKK1, stronger effect = lower value 0.894 | S. cerevisiae deletion strains, locus YOR316C, strain cot1, stronger effect = lower value 0.962 | S. cerevisiae deletion strains, locus YPL055C, strain LGE1, stronger effect = lower value 0.964 | S. cerevisiae deletion strains, locus YPL241C, strain CIN2, stronger effect = lower value 0.976 | S. cerevisiae deletion strains, locus YPL256C, strain CLN2, stronger effect = lower value 0.851 | S. cerevisiae deletion strains, locus YPR119W, strain clb2, stronger effect = lower value 0.958 | S. cerevisiae deletion strains, locus YPR141C, strain kar3, stronger effect = lower value 0.921 | S. cerevisiae deletion strains, locus YPR163C, strain tif3, stronger effect = lower value 0.986 | S. cerevisiae deletion strains, locus YPR167C, strain met16, stronger effect = lower value 0.975 | S. cerevisiae deletion strains, strain wtn01, stronger effect = lower value 0.983 | S. cerevisiae strains, strain wild type, stronger effect = lower value 0.973
active: S. cerevisiae deletion strains, locus YKL068W, stronger effect = lower value 0.937 | S. cerevisiae deletion strains, locus YKL085W, strain MDH1 (second series), stronger effect = lower value 0.919 | S. cerevisiae deletion strains, locus YKL085W, strain MDH1, stronger effect = lower value 0.919 | S. cerevisiae deletion strains, locus YLR113W, strain HOG1, stronger effect = lower value 0.828
